RGS4 inh = Inhibitors of Regulator of G Protein Signaling (RGS) 4: qHTS. 390,000 tested, 0.039% active. Transcreener GDP fluorescence polarization, RGS4-accelerated GTP hydrolysis. Potency, µM (doses to about 114 µM), for the others: top-dose activity change, negative = inhibition, most hits filed as inhibitors. Regulator of G-protein signaling 4 (Homo sapiens), P49798; note: potency is the fitted concentration of half-maximal effect; nearly all actives have a fitted effect of over 75% in size
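MLSMR compounds (23 nl, pin-transferred) preincubated 10 min at room temperature with a 500nM (2x) first reagent, then RGS4 at 900nM (2x) plus Transcreener GDP mix added; fluorescence polarization (620/688 nm) read before and after 90 min at 30 °C.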
CtBP-E1A blk = qHTS Assay for Inhibitors of the CtBP/E1A Interaction | CtBP / adenovirus E1A interaction (AlphaScreen) | AlphaScreen GST-E1A/His-CtBP binding, 1536-well; active compounds read low | activity change, % (concentration not given with the values) | 340,000 tested, 0.49% active | AID 651724, 2012; in the data active = activity change below about -65%; inconclusive = mostly about -30% to -63%
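Steps: dispense buffer (Tris pH 8.0, NaCl 300 mM, TCEP 1 mM, BSA, Tween 20); add 5X protein mix (GST-E1A, His-CtBP, 125 nM each); pin 23 nL compound; 2 h at 37 °C, dark; add 5X beads (50 ug/mL); 1 h; read.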
Six1-Eya2 blk = qHTS Assay for Inhibitors of the Six1/Eya2 Interaction; AlphaScreen GST-Six1/His-Eya2 binding, biochemical; active compounds read low; Homeobox protein SIX1 (Homo sapiens) + Protein phosphatase EYA2 (Homo sapiens), …; activity change, % (no concentration beside the values); AID 651725, 2012; 360,000 tested, 0.56% active; in the data active = activity change below about -65%; inconclusive = mostly about -30% to -63%
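Homogeneous AlphaScreen proximity assay pairing GST-Six1 with His-tagged Eya2 (added as 5X mix: 250 nM and 500 nM) in 50 mM Tris pH 8.0, 300 mM NaCl, 1 mM TCEP. Glutathione donor and nickel acceptor beads; 1 h, 37 °C, dark.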
PI4K2A block = qHTS for small molecular inhibitors of PI4K2A; Phosphatidylinositol 4-kinase type 2-alpha (Homo sapiens), Q9BTU6; purified PI4K2A, ADP-Glo luminescence, 1 h; active compounds read low; activity change, negative = inhibition, % at 76.9 µM; 420,000 tested, 0.13% active; AID 1346378, 2018; in the data active = activity change below about -50%; inconclusive = mostly about -30% to -49%;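 note: -100% = wells without enzyme as full effect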
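PI4K2A activity was measured by ADP-Glo luminescence: enzyme (4 ug/mL stock) and phosphatidylinositol (1.2 mM stock) in Tris pH 7.5/MgCl2/EGTA/Triton X-100 buffer were reacted with ATP (300 microM stock) for one hour at ambient temperature.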
USP2a inh = qHTS Assay for Inhibitors of Ubiquitin-specific Protease USP2a Using CHOP2 as the Reporter. 330,000 tested, 0.01% active. Potency, µM (series often up to 38.3 µM), without a hit: at the highest dose activity change, negative = inhibition, hits mostly inhibitors. USP2 core, Ub-CHOP2 coupled fluorogenic reporter, 485/531. Ubiquitin carboxyl-terminal hydrolase 2 (Homo sapiens), O75604;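 note: potency is the fitted concentration of half-maximal effect; plate controls were DMSO wells for no effect and full inhibition by NEM control for full effect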
Target sequence (O75604 whole entry, looked up): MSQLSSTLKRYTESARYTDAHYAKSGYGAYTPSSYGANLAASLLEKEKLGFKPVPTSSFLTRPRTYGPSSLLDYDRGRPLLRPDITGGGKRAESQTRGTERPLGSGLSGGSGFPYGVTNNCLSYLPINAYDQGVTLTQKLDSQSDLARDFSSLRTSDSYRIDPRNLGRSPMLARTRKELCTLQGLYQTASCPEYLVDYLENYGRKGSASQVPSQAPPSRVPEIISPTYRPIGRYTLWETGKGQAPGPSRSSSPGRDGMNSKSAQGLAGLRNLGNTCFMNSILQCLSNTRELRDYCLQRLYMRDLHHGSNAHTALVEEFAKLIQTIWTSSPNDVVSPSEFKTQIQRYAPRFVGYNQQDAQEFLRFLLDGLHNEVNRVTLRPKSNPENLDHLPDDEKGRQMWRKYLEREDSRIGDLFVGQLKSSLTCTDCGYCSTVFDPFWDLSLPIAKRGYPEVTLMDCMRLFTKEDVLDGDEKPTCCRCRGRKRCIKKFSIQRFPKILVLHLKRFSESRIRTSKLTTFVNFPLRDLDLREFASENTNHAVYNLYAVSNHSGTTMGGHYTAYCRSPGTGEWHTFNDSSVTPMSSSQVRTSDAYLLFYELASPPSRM
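Cell-free coupled assay: 10nM USP2 core preincubated 30min RT with compound in Tris-HCl pH 8.0/CaCl2/CHAPS buffer, then 25nM Ub-CHOP2 and 25nM reporter substrate; fluorescence (Ex 485/Em 531) read after 60min RT, normalized to NEM inhibition, concentration-response curves fitted.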
Eya2 phos inh = qHTS Assay for Inhibitors of the Phosphatase Activity of Eya2; Protein phosphatase EYA2 (Homo sapiens), O00167; recombinant Eya2, OMFP fluorescence dephosphorylation (OMFP is methylfluorescein phosphate); Potency, µM (doses to about 76.9 µM), for inactives: at the top dose activity, negative = inhibition, hits mostly inhibitors; 330,000 tested, 0.006% active; note: potency is the fitted concentration of half-maximal effect
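Eya2 (0.2 uM) preincubated 10 min at ambient with compound, then OMFP substrate added at 50 uM; 10 min reaction in 50 mM HEPES pH 7.5, 50 mM NaCl, 5 uM MgCl2, 0.05% BSA, 1 mM DTT. Fluorescence read at Ex 485/Em 525 nm.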
Numbers without * were called inactive; [ ] = dose if it differs, or a comment. The list is not random: actives were taken first. Their share in the collection is about 0.72%. Unless noted, calls come from the whole dose curve; as a rule, active = well fitted curve in the direction sought with a large enough effect; inconclusive = small, poorly fitted or top-dose-only effect, or another doubt; inactive = no such curve, though single readings can be large; an effect the other way counts as inactive or inconclusive. Unless noted, % is set by controls: 0 for no effect and ±100 for the full control effect.

What do the screens show for `COc1ccc(/C=N/Nc2nncn2N)cc1Br`?
RGS4 inh: -30%; CtBP-E1A blk: inconclusive; Six1-Eya2 blk: -75*; PI4K2A block: -54*; USP2a inh: inconclusive; Eya2 phos inh: -9%

Results for COC1=C(Nc2ccc(O)cc2)C(=O)c2ccccc2C1=O ?
RGS4 inh: -17%; CtBP-E1A blk: inconclusive; Six1-Eya2 blk: inconclusive; PI4K2A block: inconclusive; USP2a inh: -2%; Eya2 phos inh: -3%

How did Cc1ccc(C)c(Cn2c(=O)c3c(nc4n3CCN4c3ccccc3)n(C)c2=O)c1 do in these assays?
RGS4 inh: 21%; PI4K2A block: -5

Results for Cc1cccc(-c2nnc(SCCC(=O)O)o2)c1 ?
RGS4 inh: -1%; PI4K2A block: -60*

How did O=C(NCCO)c1cccc2c1C(=O)c1ccccc1-2 do in these assays?
RGS4 inh: -23%; CtBP-E1A blk: -3; Six1-Eya2 blk: -4; PI4K2A block: 3; USP2a inh: 4%; Eya2 phos inh: 7%

What do the screens show for `COc1ccc(-c2csc(N3CCN(C(=O)c4ccco4)CC3)n2)cc1`?
RGS4 inh: -37%; CtBP-E1A blk: -13; Six1-Eya2 blk: -26; PI4K2A block: 6; USP2a inh: 11µM*; Eya2 phos inh: 1%

How did CC(=O)NC(c1ccc(C)cc1)c1cc([N+](=O)[O-])c2cccnc2c1O (stereo unspecified) do in these assays?
RGS4 inh: inconclusive; CtBP-E1A blk: -93*; Six1-Eya2 blk: -90*; PI4K2A block: -29; USP2a inh: 3%; Eya2 phos inh: -5%

What do the screens show for `O=C(CSc1nnnn1-c1ccc(F)cc1)c1ccc(O)c(O)c1`?
RGS4 inh: -14%; CtBP-E1A blk: 0; Six1-Eya2 blk: 14; PI4K2A block: -2; USP2a inh: 5.6µM*; Eya2 phos inh: 2%

Results for CCCSc1nnc(NC(=O)CSc2sc3c(O)cc(=O)[nH]c3c2C#N)s1 ?
RGS4 inh: -28%; CtBP-E1A blk: -2; Six1-Eya2 blk: -24; PI4K2A block: -8; USP2a inh: 0%; Eya2 phos inh: 0%

How did CCOc1ccc(-c2ccc(SC)nn2)cc1 do in these assays?
RGS4 inh: -14%; CtBP-E1A blk: 1; Six1-Eya2 blk: -3; PI4K2A block: -85*; USP2a inh: 0%; Eya2 phos inh: 17%

What do the screens show for `O=C(c1ccc([N+](=O)[O-])cc1)N1CCN(c2ccc(Nc3ccccc3)nn2)CC1`?
RGS4 inh: 1%; PI4K2A block: 5

What do the screens show for `N#C/C(=C\c1coc2ccccc2c1=O)C(N)=S`?
RGS4 inh: inconclusive; CtBP-E1A blk: -13; Six1-Eya2 blk: -7; PI4K2A block: 10; USP2a inh: -6%; Eya2 phos inh: 21%

What do the screens show for `O=C(O)c1ccc(N/N=C/c2ccc3nccnc3c2)cc1`?
RGS4 inh: 23%; CtBP-E1A blk: -11; Six1-Eya2 blk: -25; PI4K2A block: -55*; USP2a inh: -1%; Eya2 phos inh: -2%

What do the screens show for `COc1ccc(C(=O)Oc2cc(N)n(S(=O)(=O)c3ccc(C)cc3)n2)cc1`?
RGS4 inh: -20%; CtBP-E1A blk: -12; Six1-Eya2 blk: -15; PI4K2A block: 20; USP2a inh: 1%; Eya2 phos inh: -14%

Results for c1ccc2[nH]c(-c3cscn3)nc2c1 ?
RGS4 inh: 19%; CtBP-E1A blk: -2; Six1-Eya2 blk: 3; PI4K2A block: 0; USP2a inh: 9%; Eya2 phos inh: 2%

What do the screens show for `O=C(Nc1c(-c2ccccc2)[nH][nH]c1=O)c1ccccc1`?
CtBP-E1A blk: -12; Six1-Eya2 blk: 7; PI4K2A block: -22

How did COc1ccc2[nH]cc(CC(=O)O)c2c1 do in these assays?
RGS4 inh: 21%; CtBP-E1A blk: 3; Six1-Eya2 blk: 3; PI4K2A block: -3; USP2a inh: 3%; Eya2 phos inh: 6%

How did Cc1ccc(-c2csc3nc4c5ccccc5c(NCCCN5CCOCC5)nn4c(=O)c23)cc1 do in these assays?
USP2a inh: 1%; Eya2 phos inh: 0%

How did CCOc1ccc(S(=O)(=O)N2CCN(C)CC2)cc1NC(=O)c1ccccc1F do in these assays?
RGS4 inh: -4%; CtBP-E1A blk: 1; Six1-Eya2 blk: -69*; PI4K2A block: -7; USP2a inh: 1%; Eya2 phos inh: 3%

What do the screens show for `Cc1nccn1CC(=O)N/N=C/c1ccccc1O`?
RGS4 inh: 10%; CtBP-E1A blk: -96*; Six1-Eya2 blk: -81*; PI4K2A block: 0; USP2a inh: 0%; Eya2 phos inh: -13%

How did Cn1nnc(NC(=S)NC(=O)c2ccc(-c3ccc(Br)cc3)o2)n1 do in these assays?
RGS4 inh: inconclusive; CtBP-E1A blk: -69*; Six1-Eya2 blk: -72*; PI4K2A block: -7; USP2a inh: 6%; Eya2 phos inh: 2%

How did Cc1ccc(N2CC(NC(=O)C3CCCC3)CC2=O)cc1 (stereo unspecified) do in these assays?
RGS4 inh: 0%; PI4K2A block: -2

How did Nc1ccn([C@@H]2O[C@H](CNCc3cccc(OC4CCCC4)c3)[C@@H](O)[C@H]2O)c(=O)n1 do in these assays?
CtBP-E1A blk: 2; Six1-Eya2 blk: 0; PI4K2A block: 2

How did O=S(=O)(Nc1cccc(-c2ccc(N3CCOCC3)nn2)c1)c1ccccc1C(F)(F)F do in these assays?
RGS4 inh: 17%; PI4K2A block: -3

Results for N/C(=N\OC(=O)c1ccc(Cl)c(Cl)c1)c1ccccn1 ?
RGS4 inh: 8%; CtBP-E1A blk: 6; Six1-Eya2 blk: 3; PI4K2A block: 3; USP2a inh: 2%; Eya2 phos inh: -3%

What do the screens show for `CC(NCc1ccco1)C(=O)N1CCCN(C)CC1` (stereo unspecified)?
PI4K2A block: 6

How did O=C(CCCC(=O)Nc1cccc(Br)c1)N/N=C/c1cc([N+](=O)[O-])ccc1O do in these assays?
RGS4 inh: 2%; CtBP-E1A blk: -82*; Six1-Eya2 blk: -67*; PI4K2A block: -2; USP2a inh: -6%; Eya2 phos inh: -3%
